Screens (PubChem)
Compounds with a hit are over-represented: about 8% of the library has one in this group of screens.
KB-3-1 cytotox: qHTS assay for MDR1-selective chemotherapeutics: Primary screen using the parental adenocarcinoma cell KB-3-1; 1.4% of 400,000 active; Potency, µM (titrated, usually from 46.1 µM), most hits filed as cytotoxic; KB-3-1 viability, CellTiter-Glo ATP luminescence, 72 h; AID 1347075, 2019; further: on the % scale 0 is the no-effect control and ±100 the full control effect; nearly all actives have a fitted effect of over 60% in size
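Screening of KB-3-1 cells (DMEM, 10% FBS, phenol-red free) ran from lowest to highest compound concentration; after 72 h at 37 °C viability was read luminescently and curves fitted.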
HT1080 IDH1KD tx: qHTS for induction of synthetic lethality in tumor cells producing 2HG: qHTS for the HT-1080-IDH1KD cell line. HT-1080 IDH1 knockdown viability, ATP luminescence, 48 h. 2% of 360,000 active. AID 686971, 2013. Potency, µM (top dose mostly 46.1 µM), without a hit: top-dose activity, negative = toxicity, most hits filed as cytotoxic;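 further: 0% = DMSO wells and -100% = cell-free medium wells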
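After a 2 h attachment period, IDH1KD HT-1080 cells took pin-transferred compound for 48 h at 37 °C; ATP-based luminescence after 10 min room-temperature reagent incubation reported viability.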
MCF10A rerep: A quantitative high throughput screen for small molecules that induce DNA re-replication in MCF 10a normal breast cells. 2.9% of 350,000 active. Potency, µM (top dose mostly 46.1 µM), for the others: top-dose activity, positive = re-replication, hits mostly activators. AID 624296, 2012. MCF 10A DNA re-replication, Hoechst nuclear intensity, 48 h; further: % of control where 0% means no effect; nearly all actives have a fitted effect of over 50% in size
SW480 rereplic: A quantitative high throughput screen for small molecules that induce DNA re-replication in SW480 colon adenocarcinoma cells; Potency, µM (highest dose often 46.1 µM), without a hit: at the highest dose re-replication activation, actives largely listed as activators; 1.8% of 340,000 active; AID 624297, 2012; SW480 DNA re-replication, Hoechst DNA content imaging, 48 h; further: % of control where 0% means no effect; nearly all actives have a fitted effect of over 55% in size
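Image-based DNA-content assay: after two days of treatment, nuclei were labelled with the DNA dye Hoechst and imaged, and hits were compounds raising the count of nuclei showing high fluorescence intensity.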
HT1080-NT tox: qHTS for induction of synthetic lethality in tumor cells producing 2HG: qHTS for the HT-1080-NT fibrosarcoma cell line; HT-1080-NT fibrosarcoma viability, CellTiter-Glo ATP luminescence, 48 h; Potency, µM (series often up to 46.1 µM), inactives show at the top dose activity, negative = less viability, hits mostly cytotoxic; 1.6% of 360,000 active;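 further: NT is the 2HG producing partner of a matched IDH1 knockdown line; 0% = DMSO-treated cells and -100% = media-only wells without cells; nearly all actives have a fitted effect of over 55% in size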
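A 48-hour cytotoxicity screen used HT-1080-NT cells plated 2 hours before compound delivery. ATP-based CellTiter-Glo luminescence measured viability, normalized to DMSO and no-cell controls.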
KB-V1 MDR tox: qHTS assay for MDR1-selective chemotherapeutics: Primary screen using the drug-selected MDR subline cells KB-V1; KB-V1 MDR cells viability, CellTiter-Glo, 72 h; Potency, µM (highest dose often 46.1 µM), most hits filed as cytotoxic; 3.4% of 400,000 active; further: on the % scale 0 is the no-effect control and ±100 the full control effect; nearly all actives have a fitted effect of over 60% in size
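Compound-treated KB-V1 multidrug-resistant cells, 72 h, 37 degrees C; viability by CellTiter-Glo. Fitted qHTS curves give the values.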
* hit, by the source's call; i = inactive; ? = inconclusive; nt = no result shown; [ ] = dose if it differs, or a comment. The call rests on the fitted dose curve; in most records, active means well fitted curve in the direction sought with a large enough effect; inconclusive means small, poorly fitted or top-dose-only effect, or another doubt; inactive means no such curve, though single readings can be large; an effect the other way counts as inactive or inconclusive. Potency means the concentration at half of the fitted maximal effect.

SMILES	KB-3-1 cytotox	HT1080 IDH1KD tx	MCF10A rerep	SW480 rereplic	HT1080-NT tox	KB-V1 MDR tox
O=C(N[C@@H](Cc1ccccc1)C(=O)O)c1cccs1	i	6%	-9%	0%	10%	i
Nc1c(C(=O)c2ccc(Cl)cc2)sc2c1c(=O)[nH]c(=O)n2-c1ccccc1	i	-8%	?	-4%	-1%	i
CCC(=O)NC(c1cc(Cl)c2cccnc2c1O)C1CC1 (stereo not drawn)	?	nt	8%	17%[9.22 µM]	nt	?
CC(C)C1C(=O)N(Cc2cn(Cc3ccco3)nn2)CCS(=O)(=O)N1Cc1ccc(-c2ccc(Cl)c(Cl)c2)cc1 (stereo not drawn)	i	?	nt	nt	?	13µM*
Cc1cc(CN2CCCC(CNC(=O)c3ccc(F)cc3)C2)cc(C)c1O (stereo not drawn)	i	-5%	23µM*	?	4%	i
Cc1cccc(-c2nc(Nc3ccc(N4CCOCC4)cc3)c3ccccc3n2)c1	i	?	21µM*	-1%	-21%	?
COCc1cc(C)nc2sc(C(=O)Nc3nccs3)c(N)c12	i	6%	16µM*	0%	10%	i
CC1CCN(C(=O)c2ccc(NS(C)(=O)=O)cc2)CC1	i	-3%	-1%	-6%	-1%	i
COc1ccc(OC)c(NC(=O)CSc2nnc(-c3ccco3)n2-c2ccccc2)c1	i	-5%	1%	3.7µM*	-2%	?
O=C(Cc1ccc(Br)cc1)Nc1cccc(-c2cn3c(n2)SCC3)c1	?	?	?	?	-13%	8.2µM*
COc1cccc(C(=O)Nn2c(-c3cccs3)nc3ccccc3c2=O)c1OC	i	-3%	17%	-2%	0%	?
Cc1ccccc1OCCC(=O)Nc1cccc(S(=O)(=O)Nc2ccccc2Cl)c1	?	-2%	?	5%	-7%	12µM*
C/C(=N\NC(=O)c1cc(C)nc2ccccc12)c1ccncc1	?	7.3µM*	12µM*	5.2µM*	?	?
Cc1ccc([N+](=O)[O-])cc1NC(=O)CN(C(=O)c1ccc(Cl)cc1)C1CCCCC1	?	?	10%	16%	-14%	23µM*
CN(c1ccccc1)S(=O)(=O)c1cccc(NC(=O)COc2cccc([N+](=O)[O-])c2)c1	i	0%	1%	-2%	1%	18µM*
O=C(CCN1CCC(c2ccccc2)C1)c1cccs1 (stereo not drawn)	i	4µM*	11%	-2%	?	i
CCN(CC)CCNC(=O)Cn1nc(Cc2ccncc2)c2ccccc2c1=O	i	4%	-3%	-22%	8%	?
CN1C(=O)CC(N2CCN(C(=O)c3ccccc3)CC2)C1=O (stereo not drawn)	i	-3%	-1%	?	-2%	i
N#CCCN(C(=O)COC(=O)c1cccc(S(=O)(=O)N2CCCC2)c1)c1ccc(F)cc1	i	10%	2%	-1%	6%	i
CCc1ccc2[nH]cc(C(=O)OCCOC)c(=O)c2c1	i	13%	13%	-3%	7%	i
C=CCSc1nc2ccccc2n1C(=O)/C=C/c1cc(OC)c(OC)c(OC)c1	i	2.2µM*	3.3µM*	?	5µM*	?
COc1ccc(N2CCN(CCNC(=O)C3CC(=O)N(C4CCCC4)C3)CC2)cc1 (stereo not drawn)	i	9%	3%	-2%	2%	i
CCOc1ccc(-c2noc(CCCC(=O)NC3CCCC3)n2)cc1OC	i	-6%	0%	-9%	1%	8.2µM*
COc1ccc(-c2[nH]ncc2/C=C(/C#N)C(=O)NC2CCCCCC2)cc1	?	?	10µM*	13µM*	18µM*	i
Cc1cc(C)c(S(=O)(=O)c2ccccc2C)c(Oc2ccccc2)n1	?	-2%	9%	-4%	2%	21µM*
SMILES	KB-3-1 cytotox	HT1080 IDH1KD tx	MCF10A rerep	SW480 rereplic	HT1080-NT tox	KB-V1 MDR tox
CCCCn1nnnc1SCC(=O)Nc1sc2c(c1C#N)CCCC2	i	?	11µM*	3%	-1%	?
N#Cc1ccccc1NC(=O)CNc1cc(S(=O)(=O)N2CCOCC2)ccc1NCC1CCCO1 (stereo not drawn)	i	0%	-4%	4%	-6%	i
CCCn1nnnc1NCc1ccccc1OCc1cccs1	i	1%	-10%	4%	-18%	i
COc1ccc(NC(=S)NC(=O)c2cc3ccccc3o2)c(OC)c1	i	13%	14%	-2%	7%	i
COc1ccc(-c2csc(N(CC3CCCO3)C(=O)c3ccco3)n2)cc1 (stereo not drawn)	?	-26%	16µM*	?	-14%	i
Clc1ccc(C2=NNC(=NCc3ccc4c(c3)OCO4)SC2)cc1	?	10%	?	?	-2%	21µM*
O=C(COC(=O)c1ccccc1SCC(=O)N1CCCC1)Nc1ccccc1	i	0%	-1%	12%	17%	i
O=C(CCl)Nc1cn(-c2ccccc2)nc1-c1ccccc1	?	-29%	?	-52%	?	21µM*
CCc1ccc(NC(=S)NC2CC3CCCC(C2)N3Cc2cccs2)cc1 (stereo not drawn)	i	?	0%	15µM*	?	18µM*
O=c1cc(-c2ccccc2)oc2ccc(O)cc12	i	12%	-2%	-11%	7%	5.8µM*
Cc1cccc(CCNc2ncnc3onc(-c4ccc(Cl)cc4)c23)c1	i	nt	nt	nt	nt	21µM*
CC(C)c1ccc2c(c1)C1(NN=C(c3ccccc3)S1)C(=O)N2 (stereo not drawn)	?	?	1.3µM*	8.2µM*	26µM*	i
COc1ccc(CCNC(=O)CSc2n[nH]c(N)n2)cc1OC	i	8%	1%	1%	4%	i
Cn1c(Cc2ccccc2)nnc1SCC(=O)c1ccc(Br)s1	?	3%	-1%	-4%	2%	13µM*
COc1ccc(CN(C(C)=O)c2ccccc2C(=O)O)cc1	i	17%	5%	2%	10%	i
COc1ccc(OC)c(C(=O)COC(=O)c2ccc(C)o2)c1	i	15%	8%	-1%	14%	i
CC(C)(C)C(=O)Nc1nnc(SCc2cccc(F)c2)s1	i	2%	0.65µM*	-10%	2%	i
CCOc1cc(NC(=O)c2ccco2)c(OCC)cc1NC(=O)COc1ccccc1C	15µM*	2%	2.1µM*	10%	6%	?
